Test results from PubChem BioAssay (NCI).
Compounds without any hit were thinned out: in the full panel of roughly 79,000, 15% have a hit. Activity calls are given as the source filed them. No stated cut-off is given here; in the data, active means growth inhibition above about 70%; inactive means the rest.

Assays:
[1] = NCI Yeast Anticancer Drug Screen. Data for the rad50 strain (AID 155);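 further: 0% = growth of vehicle-only cultures of the same strain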; settings: S. cerevisiae rad50 strain growth inhibition, stronger effect = higher value
In short: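 Inhibition values express reduced yeast growth in compound-treated cultures relative to vehicle-treated controls.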

[2] = NCI Yeast Anticancer Drug Screen. Data for the mec2-1 strain (AID 157); settings: S. cerevisiae mec2-1 strain, stronger effect = higher value
In short: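 Cells of the genetically defined mec2-1 yeast strain are incubated with test compound. Inhibition of growth is calculated against vehicle-treated controls.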

[3] = NCI Yeast Anticancer Drug Screen. Data for the sgs1 mgt1 strain (AID 161);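 further: 0% = growth of cultures given vehicle only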; settings: S. cerevisiae sgs1 mgt1 strain, stronger effect = higher value
In short: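 Mutant yeast exposed to compound; growth scored against vehicle-only wells.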

[4] = NCI Yeast Anticancer Drug Screen. Data for the cln2 rad14 strain (AID 165);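 further: 0% = growth equal to vehicle treated cultures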; settings: S. cerevisiae cln2 rad14 strain, stronger effect = higher value
In short: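 The screen exposed genetically defined yeast (cln2 rad14) to test compounds and scored growth inhibition relative to vehicle-treated controls.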

[5] = NCI Yeast Anticancer Drug Screen. Data for the bub3 strain (AID 167); settings: S. cerevisiae bub3 mutant strain, stronger effect = higher value
In short: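 Steps: expose the mutant yeast strain to compound; grow alongside vehicle-treated cultures; measure growth; express inhibition against the vehicle cultures.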

[6] = NCI Yeast Anticancer Drug Screen. Data for the mlh1 rad18 strain (AID 175); settings: S. cerevisiae mlh1 rad18 strain growth inhibition, stronger effect = higher value
In short: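 Compound-treated yeast growth, normalised to vehicle controls. Strain bears defined DNA repair mutations.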

[7] = at 5.0 µM (retest, dose inferred, filed as 0.5)
[8] = at 50.0 µM (retest, dose inferred, filed as 5.0)

Measured: growth inhibition

CCCC(O)C[N+](=O)[O-] (stereo unspecified)
active: [1]; [8] 71%
inactive: [1]; [7] 6% | [1]; at 50.0 µM 48.2% | [2]; [7] -1% | [2]; [8] 6% | [2]; at 50.0 µM 13.2% | [3]; [7] -2% | [3]; [8] 9% | [3]; at 50.0 µM 15.2% | [4]; [7] -1% | [4]; [8] 1% | [4]; at 50.0 µM 4.5% | [5]; [7] -1% | [5]; [8] 4% | [5]; at 50.0 µM 13.5% | [6]; [7] 0% | [6]; [8] 14% | [6]; at 50.0 µM 11.8%

O=C(Nc1ccccc1-c1nn(C(=S)Nc2ccccc2)c(=S)n(C(=S)Nc2ccccc2)c1=O)C(F)(F)F
active: [2]; [8] 87% | [2]; at 50.0 µM 88.1% | [3]; [8] 77% | [6]; [8] 88% | [6]; at 50.0 µM 81.5%
inactive: [1]; [7] 6% | [1]; [8] 59% | [1]; at 50.0 µM 47.1% | [2]; [7] 2% | [3]; [7] 10% | [3]; at 50.0 µM 46.5% | [4]; [7] 7% | [4]; [8] 38% | [4]; at 50.0 µM 17.2% | [5]; [7] -41% | [5]; [8] 50% | [5]; at 50.0 µM 15.4% | [6]; [7] 3%

O=C(O/N=C1/CCCC/C1=C\c1ccccc1)c1ccccc1
inactive: [1]; [7] 24% | [2]; [7] 17% | [3]; [7] 51% | [4]; [7] 47% | [5]; [7] 53% | [6]; [7] 19%
active: [1]; [8] 86% | [1]; at 50.0 µM 76.2% | [2]; [8] 95% | [2]; at 50.0 µM 88.3% | [3]; [8] 94% | [3]; at 50.0 µM 85.8% | [4]; [8] 97% | [4]; at 50.0 µM 87% | [5]; [8] 94% | [5]; at 50.0 µM 81.1% | [6]; [8] 82% | [6]; at 50.0 µM 81.7%

CCCCCCC(C)OC(=O)/C=C/c1ccccc1 (stereo unspecified)
inactive: [1]; [7] 4% | [1]; [8] 4% | [1]; at 50.0 µM 33.5% | [2]; [7] -2% | [2]; [8] 1% | [2]; at 50.0 µM 14.2% | [3]; [7] 5% | [3]; [8] 10% | [3]; at 50.0 µM 11.9% | [4]; [7] 0% | [4]; [8] 1% | [4]; at 50.0 µM 39.4% | [5]; [7] 2% | [5]; [8] 13% | [5]; at 50.0 µM 17.5% | [6]; [7] 19% | [6]; [8] -6% | [6]; at 50.0 µM 26.9%

N#CSCCSC#N
active: [1]; [8] 95% | [1]; at 50.0 µM 76% | [2]; [8] 93% | [2]; at 50.0 µM 82.5% | [3]; [8] 91% | [3]; at 50.0 µM 87.2% | [4]; [8] 86% | [5]; [8] 96% | [5]; at 50.0 µM 81.8% | [6]; [8] 95% | [6]; at 50.0 µM 83.7%
inactive: [1]; [7] 5% | [2]; [7] -1% | [3]; [7] 4% | [4]; [7] 6% | [4]; at 50.0 µM 40.3% | [5]; [7] 9% | [6]; [7] 3%

CC1=C(C(=O)Nc2ccccc2)C(c2ccccc2F)C(C(=O)Nc2ccccc2)=C(C)N1
inactive: [1]; [7] -3% | [1]; [8] 27% | [1]; at 50.0 µM 48.4% | [2]; [7] -4% | [2]; [8] 11% | [2]; at 50.0 µM 44% | [3]; [7] -4% | [3]; [8] 17% | [3]; at 50.0 µM 31.3% | [4]; [7] 0% | [4]; [8] 37% | [4]; at 50.0 µM -19.1% | [5]; [7] -2% | [5]; [8] 28% | [5]; at 50.0 µM 11.6% | [6]; [7] -5% | [6]; [8] 47% | [6]; at 50.0 µM 50.5%

COc1ccc(C(SCC(N)C(=O)O)(c2ccc(OC)cc2)c2ccc(OC)cc2)cc1 (stereo unspecified)
active: [1]; [8] 97% | [1]; at 50.0 µM 94.7% | [2]; [8] 99% | [2]; at 50.0 µM 96.3% | [3]; [8] 99% | [3]; at 50.0 µM 96.3% | [4]; [8] 98% | [4]; at 50.0 µM 94.7% | [5]; [8] 98% | [5]; at 50.0 µM 96.5% | [6]; [8] 98% | [6]; at 50.0 µM 96%
inactive: [1]; [7] -11% | [2]; [7] -7% | [3]; [7] -4% | [4]; [7] -7% | [5]; [7] 15% | [6]; [7] -6%

Cc1c(N)cccc1[N+](=O)[O-]
inactive: [1]; [7] 2% | [1]; [8] 8% | [2]; [7] -6% | [2]; [8] 6% | [3]; [7] -3% | [3]; [8] -1% | [4]; [7] -1% | [4]; [8] 7% | [5]; [7] 3% | [5]; [8] 15% | [6]; [7] 0% | [6]; [8] 2%
active: [1]; at 50.0 µM 97.8% | [2]; at 50.0 µM 98.6% | [3]; at 50.0 µM 97.4% | [4]; at 50.0 µM 95.5% | [5]; at 50.0 µM 98.2% | [6]; at 50.0 µM 98.5%

Cn1cc(NC(=O)Nc2cc(C(=O)Nc3cc(C(=O)Nc4ccc5cc(S(=O)(=O)O)cc(S(=O)(=O)O)c5c4)n(C)c3)n(C)c2)cc1C(=O)Nc1cc(C(=O)Nc2ccc3cc(S(=O)(=O)O)cc(S(=O)(=O)O)c3c2)n(C)c1
active: [1]; [8] 98% | [1]; at 50.0 µM 91% | [2]; [8] 99% | [2]; at 50.0 µM 93.7% | [3]; [8] 99% | [3]; at 50.0 µM 93.5% | [4]; [8] 99% | [4]; at 50.0 µM 92.7% | [5]; [8] 98% | [5]; at 50.0 µM 92.5% | [6]; [7] 76% | [6]; [8] 98% | [6]; at 50.0 µM 90.8%
inactive: [1]; [7] 68% | [2]; [7] 36% | [3]; [7] 69% | [4]; [7] 33% | [5]; [7] 44%

CCOP(=O)(C=C=C1CCC2[C@@H]3CCc4cc(OC)ccc4C3CC[C@]12C)OCC (stereo partly specified)
inactive: [1]; [7] 5% | [2]; [7] -1% | [3]; [7] 3% | [4]; [7] 1% | [5]; [7] 13% | [6]; [7] -7%
active: [1]; [8] 97% | [1]; at 50.0 µM 97.7% | [2]; [8] 99% | [2]; at 50.0 µM 98.3% | [3]; [8] 98% | [3]; at 50.0 µM 98% | [4]; [8] 98% | [4]; at 50.0 µM 97.8% | [5]; [8] 98% | [5]; at 50.0 µM 98% | [6]; [8] 98% | [6]; at 50.0 µM 98%

COC/C(Br)=C\SC#N (tested in a mixture with another compound)
active: [1]; at 50.0 µM 98.8% | [2]; at 50.0 µM 98.7% | [3]; at 50.0 µM 98.9% | [4]; at 50.0 µM 97.7% | [5]; at 50.0 µM 98.2% | [6]; at 50.0 µM 98.2%
inactive: [1]; [7] 0% | [1]; [8] 34% | [2]; [7] -14% | [2]; [8] 23% | [3]; [7] -2% | [3]; [8] 40% | [4]; [7] -5% | [4]; [8] 61% | [5]; [7] -6% | [5]; [8] 53% | [6]; [7] 16% | [6]; [8] 38%

O=[N+]([O-])c1ccc(Cc2nc3ccccc3s2)cc1
inactive: [1]; [7] 32% | [1]; at 50.0 µM 36.8% | [2]; [7] 27% | [2]; at 50.0 µM 14.2% | [3]; [7] 47% | [3]; at 50.0 µM 6.3% | [4]; [7] 32% | [4]; [8] 53% | [4]; at 50.0 µM 22.4% | [5]; [7] 41% | [5]; at 50.0 µM 65.4% | [6]; [7] 52% | [6]; at 50.0 µM 30.9%
active: [1]; [8] 82% | [2]; [8] 95% | [3]; [8] 96% | [5]; [8] 97% | [6]; [8] 93%
